Measurements as given in PubChem BioAssay (NCATS).
Results filed as inconclusive are left out. Active and inactive are the calls of the source. Calls follow the shape of the dose curve; as a rule, active = well fitted curve in the direction sought with a large enough effect; inconclusive = small, poorly fitted or top-dose-only effect, or another doubt; inactive = no such curve, though single readings can be large; an effect the other way counts as inactive or inconclusive.

Assays:
[1] = KB-3-1 Cancer Cell Toxicity qHTS against the NCATS CANVASS Library (AID 1347366); details: outcome: dose series up to 46.1 µM; also: nearly all actives have a fitted effect of over 75% in size
Summary of the method: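 KB-3-1 cells (500 cells/well) in DMEM + 10% FBS were treated with compounds for 72 hr at 37C, 5% CO2. Viability was read as CellTiter-Glo luminescence after 10 minutes at room temperature.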

[2] = qHTS for ATAD5 Agonist screened against the NCATS CANVASS Library (AID 1347367);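 also: luciferase reporter driven by ATAD5 which rises upon DNA damage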
Summary of the method: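 HEK293T cells stably carrying an ATAD5-controlled luciferase reporter (2000 cells/well) attached for 5 hr, then received compounds in an 11-point series for 16hr at 37C. Luminescence was read after a 30 min room-temperature reagent step.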

[3] = MCF7 Cancer Cell Toxicity qHTS against the NCATS CANVASS Library (AID 1347369); details: outcome: dose series up to 91.3 µM
Summary of the method: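 MCF7, 500 cells/well; cpds 11-pt qHTS; 72 hr, 37C/5% CO2; CellTiterGlo ATP luminescence.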

[4] = qHTS for ATAD5 Antagonist screened against the NCATS CANVASS Library (AID 1347370);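 also: HEK293T cells carrying an ATAD5 luciferase reporter co-treated with 10 µM 5-fluorouridine; nearly all actives have a fitted effect of over 65% in size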
Summary of the method: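 HEK293T cells with stably integrated ATAD5-luciferase reporter, 2000/well, 5 h attachment; compounds plus 10 µM 5-fluorouridine, 16 h at 37 °C. Luciferase luminescence read, with CellTiter-Fluor viability read first.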

[5] = J3T Cancer Cell Toxicity qHTS against the NCATS CANVASS Library (AID 1347371); details: outcome: dose series up to 91.4 µM
Summary of the method: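 Cells plated at 500 per well, compounds pin-transferred, plates incubated 72 hr at 37C, then CellTiterGlo added and luminescence read to measure ATP content.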

[6] = target: Nuclear receptor subfamily 1 group I member 3 (Homo sapiens) (UniProt Q14994); assay: qHTS for Constitutive Androstane Receptor (CAR) Antagonist screened against the NCATS CANVASS Library (AID 1347372);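 also: cells stimulated with 50 nM CITCO agonist so inhibition reflects antagonism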
Sequence of Nuclear receptor subfamily 1 group I member 3 (Homo sapiens) (Q14994 whole entry, looked up): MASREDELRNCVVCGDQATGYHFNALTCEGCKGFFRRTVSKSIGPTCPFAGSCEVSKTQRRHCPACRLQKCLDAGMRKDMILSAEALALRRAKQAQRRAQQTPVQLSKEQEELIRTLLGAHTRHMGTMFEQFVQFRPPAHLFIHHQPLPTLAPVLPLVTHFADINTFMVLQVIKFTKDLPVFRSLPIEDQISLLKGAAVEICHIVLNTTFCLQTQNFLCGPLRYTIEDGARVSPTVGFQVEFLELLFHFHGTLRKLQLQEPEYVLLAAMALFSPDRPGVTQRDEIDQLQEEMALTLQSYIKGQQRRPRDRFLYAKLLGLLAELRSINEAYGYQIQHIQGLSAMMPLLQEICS
Summary of the method: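 HepG2 cells stably carrying hCAR and CYP2B6-2.2kb luciferase reporter, 2500 cells/well, compound with 50 nM CITCO agonist for 24hr at 37C. ONE-Glo luminescence measured CAR activity; CellTiter-Fluor read viability.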

[7] = target: Nuclear receptor subfamily 1 group I member 3 (Homo sapiens) (UniProt Q14994); assay: qHTS for Constitutive Androstane Receptor (CAR) Agonist screened against the NCATS CANVASS Library (AID 1347373);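 also: every well also contained 1.5 µM PK11195 alongside the test compound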
Summary of the method: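 HepG2-hCAR-CYP2B6 cells, 2500/well, attached 4hr; cpd + PK11195 1.5uM final; 24hr 37C 5% CO2. CellTiter-Fluor viability read, then ONE-Glo luminescence for CAR activation.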

[8] = 10-beta competent E. coli microbial cell viability qHTS against the NCATS CANVASS Library (AID 1347376)
Summary of the method: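 E. coli 10-beta, 0.2 OD; cpds 11-pt; o/n 37C, 5% CO2; BacTiter-Glo 20 min RT; luminescence (ATP) = viable cells. Daunomycin ctrl.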

[9] = qHTS for H2AX Agonists against the NCATS CANVASS Library (AID 1347378)
Summary of the method: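 CHO-K1 cells were plated overnight at 37C, then exposed to compounds (concentration series, 0.76% DMSO final) for 3 hr at 37C. Lysates received Eu-cryptate anti-pH2AX (S139) and d2 anti-H2AX antibodies; after 24 hr at room temperature, TR-FRET 665/620 nm ratio was read.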

[10] = qHTS for Inflammasome Signaling Inhibitors: IL-1-beta AlphaLISA screen against the NCATS CANVASS Library (AID 1347379); details: THP-1 LPS/ATP, IL-1B AlphaLISA secretion, 16 h; at 57.5 µM (top of the series) unless noted;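 also: human THP-1 cells primed with LPS then triggered with ATP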
Summary of the method: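 THP-1 cells pretreated 1 hr with compound (up to 57.5 uM final), then stimulated with LPS (250 ng/mL final) and ATP (1.25 mM final). Secreted IL-1B measured by AlphaLISA after 16 hr; glyburide as positive control.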

[11] = qHTS for Antimalaria activity screened against the NCATS CANVASS Library (AID 1347380);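 also: Plasmodium falciparum strain Dd2 asexual parasites grown in red blood cells; nearly all actives have a fitted effect of over 40% in size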
Summary of the method: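 Dd2 strain, infected erythrocytes 2.5% Hct final / 0.3% parasitemia. 11-pt qHTS titration, 72 h, 37C, 5% O2, 5% CO2. Lysis buffer + SYBR Green, 18 h, fluorescence 485/535 nm.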

[12] = Inflammasome Signaling qHTS Counterscreen: IL-1-beta AlphaLISA counterscreen against the NCATS CANVASS Library (AID 1347381);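 also: cell-free check with purified IL-1β in medium and no THP-1 cells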
Summary of the method: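 Cell-free interference check: compounds added to medium spiked with 4 pg purified IL-1β. Anti-IL-1β acceptor beads (6 ug/mL) with 0.6 nM biotinylated antibody added for 1 h at RT, then streptavidin donor beads (24 ug/mL) for 30 min in the dark. AlphaLISA read at 680/615 nm.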

[13] = Cytotoxicity qHTS for assessment of Hepg2 cells membrane integrity screened against the NCATS CANVASS Library (AID 1347387)
Summary of the method: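 qHTS, 11-pt conc. series, 0.59 nM - 46 uM final; HepG2 2000 cells/well, overnight attachment; 5 hr compound exposure 37C/5% CO2; CytoTox-ONE, 10 min RT; fluorescence ex560/em590 = LDH from damaged membranes.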

[14] = qHTS for Activators of p53 Stress Response Pathway screened against the NCATS CANVASS Library (AID 1347388)
Summary of the method: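 p53RE-bla HCT-116 cells (4000/well) were pre-incubated for 5 h, then treated with compound (11 points) for 16 h at 37C. After 2 h with CCF4, the 460/530 nm ratio gave reporter activation; CellTiter-Glo measured viability.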

[15] = qHTS assay for small molecule disruptors of mitochondrial membrane potential screened against the NCATS CANVASS Library (AID 1347389); also: nearly all actives have a fitted effect of over 60% in size
Summary of the method: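 HepG2, 2,000 cells/well, attached overnight; compound 1 hr, 37C, 5% CO2; Mito-MPS dye 30 min, 37C; fluorescence 535 nm (monomer) and 590 nm (aggregate); decreased 590/535 ratio = depolarization.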

[16] = Secretion counterscreen for inhibitors of the SERCaMP assay screened against the NCATS CANVASS Library (AID 1347390);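 also: light from luciferase secreted into medium read as a measure of general secretion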
Summary of the method: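 SH-SY5Y cells expressing constitutively secreted GLuc, 1000 cells/well, attached 4 h at 37C, then exposed to compounds (0.001 - 77 uM, 11-pnt series) for 20 h. Coelenterazine added; luminescence read to flag secretory-pathway interferers.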

[17] = qHTS for activators of Nrf2/ARE signaling pathway screened against the NCATS CANVASS Library (AID 1347391); also: nearly all actives have a fitted effect of over 60% in size
Summary of the method: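 Plate ARE-bla HepG2 cells at 2000/well and let them settle 5 h. Pin-transfer compounds in DMSO, incubate 16 h at 37C. Load CCF4 for 2 h at room temperature and read blue/green fluorescence.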

[18] = qHTS for activators of dead-cell proteases activity screened against the NCATS CANVASS Library (AID 1347392);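 also: luminescence from protease leaking out of membrane-damaged cells cleaving impermeant substrate; rising signal means more cytotoxicity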
Summary of the method: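 HepG2 cells, 2000/well, attached 18 h at 37C, then exposed to compounds (11-point qHTS) for 5 h. Dead-cell protease release read as luminescence from cell-impermeant AAF-aminoluciferin substrate after 15 min at room temperature.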

[19] = G06 Cancer Cell Toxicity qHTS against the NCATS CANVASS Library (AID 1347368); also: nearly all actives have a fitted effect of over 60% in size
Summary of the method: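 Dog G06 glioma line, 500 cells/well; cpds pin-transferred, 11-pt; 72 hr, 37C/5% CO2; CellTiterGlo luminescence (ATP) endpoint.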

[20] = qHTS for inhibitors of ER calcium dysfunction: SERCaMP assay screened against the NCATS CANVASS Library (AID 1347393);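 also: lower secreted reporter signal means inhibitor of ER calcium depletion; nearly all actives have a fitted effect of over 40% in size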
Summary of the method: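 SH-SY5Y GLuc-SERCaMP, 1000 cells/well, 4 h attach; cpd 16 h, 37C/5% CO2; thapsigargin (added as 6x 600 nM) 4 h; coelenterazine; luminescence. Reduced reporter release = ER Ca stabilization.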

Measured: outcome

CC(=O)NCCc1c[nH]c2ccc(O)cc12
not listed: [19] | [20]
inactive: all other assays above

O=C(O)Cc1c[nH]c2ccc(O)cc12
inactive: [1] | [2] | [19] | [3] | [4] | [5] | [6] | [7] | [8] | [9] | [10] inactive [at 114 µM] | [12] | [13] | [14] | [15] | [16] | [17] | [18] | [20]
